# HP1b binding inh: HTS for Inhibitors of HP1-beta Chromodomain Interactions with Methylated Histone Tails; AlphaScreen HP1-beta / biotin-H3K9me3 peptide binding; Potency, µM (top dose mostly 114 µM), hits mostly inhibitors; 0.56% of 390,000 active; note: nearly all actives have a fitted effect of over 70% in size
# Target sequence (P83916 whole entry, looked up): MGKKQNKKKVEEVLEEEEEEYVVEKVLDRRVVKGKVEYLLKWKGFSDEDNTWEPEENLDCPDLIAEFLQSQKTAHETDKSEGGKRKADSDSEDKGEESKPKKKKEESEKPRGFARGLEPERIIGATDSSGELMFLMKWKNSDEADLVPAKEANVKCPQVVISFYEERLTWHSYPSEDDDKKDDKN
#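 HP1-beta protein (50 nM final) preincubated 30 min at room temperature with biotinylated H3(1-18)K9me3 peptide (50 nM) in PBS pH 7.4, 0.01% Tween-20, then compound added for 30 min. AlphaScreen streptavidin donor/nickel chelate acceptor beads (10 ug/mL final), 30 min dark, luminescence read.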
# BAZ2B block: qHTS Assay for Inhibitors of BAZ2B. Bromodomain adjacent to zinc finger domain protein 2B (Homo sapiens), Q9UIF8. AlphaScreen BAZ2B-H3K14Ac peptide displacement. Potency, µM (top dose mostly 114 µM), usual class: inhibitors. 4.4% of 360,000 active; note: nearly all actives have a fitted effect of over 60% in size
#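 BAZ2B 50 nM plus b-H3(5-23)K14Ac 50 nM, PBS pH 7.4/0.01% Tween-20, 30 min RT; compound added (max 110 uM), 30 min RT; streptavidin donor/Ni-chelate acceptor beads 10 ug/mL final, 20 min dark; AlphaScreen read.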
# JMJD2A Tudor: qHTS Assay for Inhibitors of JMJD2A-Tudor Domain; AlphaScreen JMJD2A-Tudor / H3K4me3 peptide binding; Lysine-specific demethylase 4A (Homo sapiens), O75164; 4.4% of 390,000 active; Potency, µM (titrated, usually from 114 µM), actives largely listed as inhibitors; note: nearly all actives have a fitted effect of over 50% in size
# G9a inh: qHTS Assay for Inhibitors of Histone Lysine Methyltransferase G9a; Histone-lysine N-methyltransferase EHMT2 (Homo sapiens), Q96KQ7; G9a H3K9 monomethylation, AlphaScreen, 2 h; Potency, µM (series often up to 102 µM), hits mostly inhibitors; 8.8% of 350,000 active; note: nearly all actives have a fitted effect of over 75% in size
# Target sequence (Q96KQ7 913-1193 limits assumed): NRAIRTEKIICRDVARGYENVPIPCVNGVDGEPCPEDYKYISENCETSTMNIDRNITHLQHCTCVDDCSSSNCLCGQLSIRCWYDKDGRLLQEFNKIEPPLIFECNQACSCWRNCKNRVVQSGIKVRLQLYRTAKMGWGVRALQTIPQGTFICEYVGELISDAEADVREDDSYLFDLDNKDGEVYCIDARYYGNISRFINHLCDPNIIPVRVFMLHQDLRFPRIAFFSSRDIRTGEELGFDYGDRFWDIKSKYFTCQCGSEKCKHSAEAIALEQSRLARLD
#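 Chemiluminescent proximity detection of H3K9 monomethylation, read after 10 min bead incubation in the dark. Reaction: 20 nM G9a, 500 nM biotin-H3K9 peptide, 20 uM SAM cofactor, 2 h, room temperature, following 15 min enzyme-compound preincubation.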
# GLS inhibitor: qHTS for Inhibitors of Glutaminase (GLS). GLS enzymatic activity, qHTS titration. Potency, µM (titrated, usually from 45.5 µM), most hits filed as inhibitors. 0.21% of 410,000 active. Glutaminase kidney isoform, mitochondrial (Homo sapiens), O94925
#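 Enzyme dispensed in phosphate buffer (45 mM, pH 8.2, 0.02% Tween-20), compounds pinned in, then 1 mM L-glutamine solution and the glutamate oxidase–HRP–Amplex Red mix added; fluorescence read immediately and again after 30 min at room temperature.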
# Hits are given with their value; – = inactive; ? = inconclusive; · = no result shown; [ ] = remark or other dose. Sampled rows, rich in hits. Any-hit rate of the full collection: about 10%. Calls come from the whole dose curve; as a rule, active = well fitted curve in the direction sought with a large enough effect; inconclusive = small, poorly fitted or top-dose-only effect, or another doubt; inactive = no such curve, though single readings can be large; an effect the other way counts as inactive or inconclusive.
SMILES,HP1b binding inh,BAZ2B block,JMJD2A Tudor,G9a inh,GLS inhibitor
COc1ccc(-c2nn3c(C4CCCCC4)nnc3s2)cc1OC,?,–,–,10µM,–
Cc1cccc(-n2nc(C)c3c(C(=O)O)cc(-c4cccs4)nc32)c1,–,–,–,–,–
COc1ccccc1Nc1nc(=O)[nH]nc1C,–,–,–,–,–
Cc1cc(C)c(OCCOCCN2CCCC2)c(C)c1,?,·,?,·,–
Cc1ccc(NC(=O)c2ccc3snnc3c2)cc1C,–,–,–,–,–
CC(C)(C)Nc1scc(-c2ccccc2)[n+]1-c1ccccc1,–,50µM,–,45µM,–
COc1cc(SC)ccc1C(=O)N1CCN(c2ccccc2F)CC1,–,–,?,–,–
O=C(CCN1C(=O)/C(=C/C=C/c2ccccc2)SC1=S)Nc1nccs1,–,–,–,–,–
COC(=O)C1=C(C)OC(N)=C(C#N)C1c1c(C)nn(C)c1C (stereo not given),–,–,–,?,–
CC(=O)c1c(C(C)=O)c(C)n(NC(=O)c2ccncc2)c1C,–,–,–,–,?
CC(=O)c1cc(CN2CCC(N3CCC(C(=O)N4CCCC4)CC3)CC2)cs1,–,–,–[11.4 µM],11.2µM,–
O=C(O)c1ccc(-c2ccc(/C=C3\NC(=O)N(Cc4ccc(Cl)cc4)C3=O)o2)cc1,–,?,–,50.1µM,–
CCC(CC)c1nnc(NC(=O)CN2C(=O)c3ccccc3C2=O)s1,–,–,–,45µM,–
O=C1NC(c2ccc(-c3ccccc3[N+](=O)[O-])o2)C(C(=O)c2ccc(F)cc2)C(O)(C(F)(F)F)N1 (stereo not given),–,?,–,?,–
C#CCOCCOCCOCCNc1nc(N2CCN(C(=O)Cn3cc(CC(C)O)nn3)CC2)nc(N2CCN(C(=O)[C@H](CCCCN)n3cc(CCC(=O)O)nn3)CC2)n1 (stereo not given in full),–,–,–,50.1µM,–
Cc1cc(O)c(C(=O)c2ccccc2C(=O)O)cc1C,–,·,–,–,–
COc1ccc(-c2ccc(=O)n(CC(=O)Nc3ccc(N(C)C)cc3)n2)cc1,?,32µM,56µM,5µM,–
CCn1nc(NS(=O)(=O)c2ccc([N+](=O)[O-])cc2)c2cc3ccccc3nc21,–,?,–,45µM,–
Cc1ccsc1/C=N/N1CCOCC1,–,–,–,–,–
c1ccc(-c2ccccc2OCCN2CCCC2)cc1,?,56µM,22µM,7.9µM,–
CC(=O)N1CCC2(CC1)CC(=O)c1cc(Cl)ccc1O2,–,·,–,·,–
COc1ccc(/C=C/C(=O)Oc2ccc(/C=N/NC(=O)c3ccccc3)cc2)cc1OC,–,–,–,–,–
Cc1cc2c(s1)c1cnn(Cc3cccc(F)c3)c(=O)c1n2C,·,·,–,·,·
CCCN1Cc2cc(OC)ccc2-c2ccccc2S1(=O)=O,–,·,–,·,–
CCOc1ccc(Br)cc1/C(C)=N\NC1=NCCN1,–,–,–,56µM,–
SMILES,HP1b binding inh,BAZ2B block,JMJD2A Tudor,G9a inh,GLS inhibitor
CC(=O)Nc1ccc(S(=O)(=O)Nc2nc3ccccc3nc2Nc2ccc(S(N)(=O)=O)cc2)cc1,–,–,–,45µM,–
CC[C@H](C)[C@@H]1OC(=O)[C@@H](C)[C@@H](CC)NC(=O)[C@H](C)N(C)C(=O)C(C)(C)C(=O)C(C)NC(=O)[C@H](Cc2ccccc2)N(C)C(=O)[C@H](C(C)C)N(C)C(=O)CNC(=O)[C@H](CC(C)C)N(C)C(=O)CNC1=O (stereo not given in full),·,·,·,·,–
Cc1ccc(S(=O)(=O)CC(=O)Nc2nc(C(C)(C)C)cs2)cc1,–,–,–,39.8µM,–
O=C(O)CCc1ccc(-c2ccc(Br)cc2)o1,–,–,56µM,16µM,–
CCOc1ccc(N2C(=O)CC(Cc3cc(C)cc(C)c3)C2=O)cc1 (stereo not given),–,–,–,·,–
Cc1ccc(C)c(/C=N/n2cc(-c3ccccc3)[nH]c2=S)c1,–,–,?,4µM,?
COc1cccc(CN2CCN(C3CCN(c4ccccc4C)CC3)CC2CCO)c1 (stereo not given),–,–,–,–[0.501 µM],–
Cc1cc(C(=O)CN2C(=O)NC(Cc3c[nH]c4ccccc34)C2=O)c(C)n1C (stereo not given),–,50µM,?,50µM,–
O=C(CN1CCN(Cc2ccccc2)CC1)Nc1nc2ccccc2s1,–,–,–,–,–
Cn1c(SCC(=O)NC2CC2)nnc1C1CC1,–,–,–,·,–
Cc1ccc(OCCn2c(C)nc3ccccc32)cc1,–,–,–,–,–
Cc1ccccc1Nc1nc(N)c(C(=O)c2ccccc2Cl)s1,–,31.6µM,56.2µM,–,–
CCCCCCCC/C=C\CCCCCCCC(=O)NCCc1ccc(O)c(O)c1,–,–,35µM,?,–
COc1ccc(N/C=C/C(=O)c2ccc(Cl)cc2)cc1,–,–,–,–,–
CCCc1cc(=O)[nH]c(SCC(=O)CSc2nc(CCC)cc(=O)[nH]2)n1,–,–,–,56µM,–
Cc1cc(=O)[nH]c(N/N=C/c2cc(C)n(-c3ccccc3)c2C)n1,–,–,?,?,?
COc1cccc(NC(=O)Cn2c(=O)oc3ccccc32)c1,–,–,–,–[12.7 µM],–
Cc1ccc(NC(=O)CSc2nnc(Cc3cccn3C)n2-c2ccc(F)cc2)c(C)c1,–,?,–,28µM,–
O=C(Cn1cc(C(=O)C(F)(F)F)c2ccccc21)NCc1ccco1,–,?,–,–,–
CN1CC(=O)NC1=NC(=O)c1cc(F)c(F)cc1Cl,–,?,–,32µM,–
O=S(=O)(Nc1cc(S(=O)(=O)N2CCCC2)ccc1O)c1ccc(Cl)s1,–,–,–,56.2µM,–
C=CCn1c(SCC(N)=O)nnc1-c1cnccn1,–,–,–,·,–
CCc1ccc(Nc2nc3ccccc3nc2NS(=O)(=O)c2ccccc2)cc1,–,–,–,–,–
CC(C)CC(c1nnnn1C1CCCC1)N1CCN(C(=O)c2ccco2)CC1 (stereo not given),–,79µM,50µM,–,–
COc1ccc2c(c1OC)C(=O)O[C@H]2C1c2c(cc3c(c2OC)OCO3)CCN1C (stereo not given in full),·,·,·,–[2.33 µM],·
SMILES,HP1b binding inh,BAZ2B block,JMJD2A Tudor,G9a inh,GLS inhibitor
Cc1cccc(C(=O)NNC(=O)/C=C/C(=O)O)c1,–,–,–,35µM,–
O=C(CSc1nncn1-c1ccccn1)Nc1cccc(Cl)c1,–,–,–,–,–
C/C(CC(=O)Nc1ccc2c(c1)OCCO2)=N\NC(=O)COc1ccccc1C,–,–,–,?,–
O=C1c2ccccc2NC(c2cn[nH]c2-c2ccc(Cl)cc2)N1O (stereo not given),–,–,?,28.2µM,–
CCCC(C(=O)Nc1cccc(S(=O)(=O)N2CCCC2)c1)c1ccccc1 (stereo not given),–,–,–,16µM,–
Cn1ccsc1=NC(=O)c1ccc(Cl)c([N+](=O)[O-])c1,–,–,–,–[2.33 µM],–
CCc1nc(SCC(=O)NCc2ccco2)c2c(=O)n(C)c(=O)n(C)c2n1,–,–,–,?,–

# Compound activity deposited in PubChem BioAssay by National Center for Advancing Translational Sciences (NCATS).
